{"source": "PubChem BioAssay (EPA / NIEHS)", "note": "Records with an inconclusive call do not appear. Active and inactive are the calls of the source. The calls were made as follows: active = hit-call score of the fitted dose curve at least 0.9, where 1 is the maximum; inconclusive = response in the unintended direction; inactive = score below 0.9.", "data": [{"assay": "Tanguay_ZF_120hpf_JAW_legacy: (Legacy) Oregon State University Tanguay Lab 120 Hour Post-fertilization zebrafish Assay for Jaw Malformation (AID 2283638);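 as to AC50: active means more embryos with jaw malformation than DMSO controls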", "method": "Tanguay_ZF_120hpf_legacy is a whole embryo, multiplexed endpoint assay using zebrafish larvae exposed for 120 hours post fertilization on a 96-well plate.Tanguay_ZF_120hpf_JAW_legacy is one of one assay component(s) measured or calculated from the Tanguay_ZF_120hpf_legacy assay. It is designed to make measurements of zebrafish development as detected with brightfield microscopy of developing zebrafish embryos.Data from the assay component Tanguay_ZF_120hpf_JAW_legacy was analyzed into 1 assay endpoints. This assay endpoint, Tanguay_ZF_120hpf_JAW_legacy, was analyzed in the positive analysis fitting direction relative to DMSO as the negative control and baseline of activity. Using a type of morphology reporter, gain-of-signal activity can be used to understand changes in developmentals as they relate to the whole embryo. To generalize the intended target to other relatable targets, this assay endpoint is annotated to the zebrafish development intended target family, where the subfamily is embryonic jaw development.\nZebrafish husbandry: Tropical 5D wild-type adult zebrafish were housed in at an approximate density of 1000 per 100 gallon tank at the Sinnhuber Aquatic Research Laboratory, Oregon State University, Corvallis, OR. Each tank was kept at standard laboratory conditions of 28C on a 14-h light/10-h dark photoperiod in fish water consisting of reverse osmosis water supplemented with a commercially available salt (Instant Ocean). Spawning funnels were placed into the tanks the night prior, and embryos were collected and staged. To increase bioavailability, the chorion was enzymatically removed using pronase (63.6mg/ml, >/= 3.5U/mg, Sigma-Aldrich: P5147) at 4 hours post fertilization (hpf) using a custom automated dechorionator.Chemical exposures: Six hpf dechorionated embryos were placed 1 embryo per well in a 96-well plate prefilled with 90 ul of EM using automated embryo placement systems (AEPS). Ten microliters of each row of dilution plate 2 was added to 2 exposure plates. The final DMSO concentration used was 0.64% (vol/vol). Thirty-two embryos were also exposed to 5uM trimethyltin chloride (positive control). Plates were sealed to prevent evaporation and foil covered to reduce light exposure and kept in a 28C incubator. Embryos were statically exposed until 120 hpf. At 24 hpf, embryos were assessed for photomotor response using a custom photomotor response analysis tool (PRAT) and for developmental toxicity endpoints (MO24: mortality at 24 hpf, DP: developmental progression, SM: spontaneous movement, and NC: notochord distortion). At 120 hpf, locomotor activity was measured using Viewpoint Zebralab and assessed for 18 endpoints. Zebrafish acquisition and analysis program (ZAAP), a custom program designed to inventory, acquire, and manage zebrafish data, was used to collect developmental endpoints as either present or absent (i.e., binary responses were recorded). If mortality occurred for an embryo (at either 24 or 120 hpf), the non-mortality endpoints were not measured.", "values": [{"smiles": "Cc1ccc2oc(CN(Cc3ccccc3)C(=O)Nc3c(F)cc(F)cc3F)c(-c3ccc(Cl)cc3)c2c1", "outcome": "inactive"}, {"smiles": "O=C=NCCCCCCN=C=O", "outcome": "inactive"}, {"smiles": "Oc1ccc2ccccc2c1", "AC50": "38.2 µM (active)"}, {"smiles": "O=CCCCC=O", "outcome": "inactive"}, {"smiles": "CC[C@@H]1C[C@H](N(Cc2cc(C(F)(F)F)cc(C(F)(F)F)c2)C(C)=O)c2cc(C(F)(F)F)ccc2N1C(=O)OC(C)C", "outcome": "inactive"}, {"smiles": "C[C@]12CC[C@@H]3c4ccc(O)cc4CC[C@H]3[C@@H]1CCC2=O", "outcome": "inactive"}, {"smiles": "Oc1ccccc1", "outcome": "inactive"}, {"smiles": "CC/C(=C(/CC)c1ccc(O)cc1)c1ccc(O)cc1", "outcome": "inactive"}, {"smiles": "CCCCCCCC[Si](OCC)(OCC)OCC", "outcome": "inactive"}, {"smiles": "CCO[Si](CCCNC(N)=O)(OCC)OCC", "outcome": "inactive"}, {"smiles": "O=C(O)Cn1c(=O)n(Cc2ccc(Br)cc2F)c(=O)c2ccc(Cl)cc21", "outcome": "inactive"}, {"smiles": "O=C1c2ccccc2C(=O)N1CCc1noc(-c2ccc(CN3CCCCCC3)s2)n1", "outcome": "inactive"}, {"smiles": "CC1=CC(=O)/C(=C(/C)O)C(=O)O1", "outcome": "inactive"}, {"smiles": "Cc1cccc2ccccc12", "outcome": "inactive"}, {"smiles": "CCN(CC)C(=O)c1cc(S(=O)(=O)Cc2ccccc2)c(N2CCC(c3ccccc3)CC2)cc1N(CC)CCN(C)C", "outcome": "inactive"}, {"smiles": "O=C(Nc1ccc(Cl)cc1)Nc1ccc(Cl)c(Cl)c1", "outcome": "inactive"}, {"smiles": "CC1(C)NC(=O)N(c2ccc([N+](=O)[O-])c(C(F)(F)F)c2)C1=O", "outcome": "inactive"}, {"smiles": "NC(=O)c1nc(-c2cccc(-c3cc(F)ccc3OCC(F)(F)C(F)(F)F)c2)n[nH]1", "AC50": "28.7 µM (active)"}, {"smiles": "CCCCCCCCCC(=O)O", "outcome": "inactive"}, {"smiles": "CC(C)(C)c1cc(/C=C2\\SC(N)=NC2=O)cc(C(C)(C)C)c1O", "outcome": "inactive"}, {"smiles": "CC[C@H](NC(=O)c1cc(F)ccc1NS(=O)(=O)c1cccc2cccnc12)c1ccccc1", "outcome": "inactive"}, {"smiles": "COc1cccc([C@H](O)C2CCN(CCc3ccc(F)cc3)CC2)c1OC", "outcome": "inactive"}, {"smiles": "CC(O)CC(C)(C)O", "note": "(stereo not given)", "outcome": "inactive"}, {"smiles": "O=c1ccc2ccccc2o1", "outcome": "inactive"}, {"smiles": "Cc1c2ccccc2c(C)c2c1ccc1ccccc12", "outcome": "inactive"}, {"smiles": "COCC(C)OCC(C)OCC(C)O", "note": "(stereo not given)", "outcome": "inactive"}, {"smiles": "CCCCCCCCCCCC[N+](C)(C)C", "outcome": "inactive"}, {"smiles": "COc1ccc2cc(S(=O)(=O)N[C@H](CC(=O)N[C@H](Cc3ccc(CN4[C@H](C)CCC[C@@H]4C)cc3)C(=O)N(C)C(C)C)c3ccc4c(c3)OCO4)ccc2c1", "outcome": "inactive"}, {"smiles": "CCCCCCCCOc1ccc(C(=O)c2ccccc2)c(O)c1", "outcome": "inactive"}, {"smiles": "CCCCCCCCN(C)CCCCCCCC", "outcome": "inactive"}, {"smiles": "CC(C)(O)c1ccc(CNC(=O)c2cccnc2Oc2ccc3nonc3c2)cc1", "outcome": "inactive"}, {"smiles": "NCc1cccc(C2CCN(C(=O)c3ccc(C#Cc4ccccc4F)o3)CC2)c1", "outcome": "inactive"}, {"smiles": "CCCC(=O)OCCC(C)C", "outcome": "inactive"}, {"smiles": "CCCCCCCCOC(=O)c1cc(O)c(O)c(O)c1", "outcome": "inactive"}, {"smiles": "c1ccc2n[nH]nc2c1", "outcome": "inactive"}, {"smiles": "Cc1ncc(CO)c(CO)c1O", "outcome": "inactive"}, {"smiles": "O=C(OCCCCCCOC(=O)c1ccccc1)c1ccccc1", "outcome": "inactive"}, {"smiles": "Clc1cc(Cl)c2c(c1)N=C1CCCCCN1C2", "outcome": "inactive"}, {"smiles": "OCCO", "outcome": "inactive"}, {"smiles": "Cc1ccc(C(C)C)cc1", "outcome": "inactive"}]}]}
